# Source: PubChem (several laboratories)
# Compounds with a hit are over-represented: about 3.9% of the library has one in this group of screens.
# Bead autofluor: compound fluorescence in toxin protease inhibitor counterscreen; compound autofluorescence counterscreen, microsphere flow cytometry; stronger effect = higher value; fluorescence intensity (test concentration not listed); actives 3.1% (n = 360,000); AID 624483; in the data active = fluorescence intensity above about 16000; inconclusive = no clear call, values can overlap the other calls
# BoNT F protease: BoNT/F light chain protease inhibitors, primary screen, biochemical, flow cytometry, MLPCN library | actives 0.22% (n = 360,000) | inhibition, % at 10 µM | Botulinum neurotoxin type F light chain protease (Clostridium botulinum) | Multiplex microsphere protease cleavage assay; in the data active = inhibition above about 35%, passing the limit was not always enough; inconclusive = no clear call, values can overlap the other calls
# 3CLpro inhibitor: SARS-CoV 3CLpro protease inhibitors, primary screen, biochemical, quenched FRET; inhibition, % at 6 µM; actives 0.14% (n = 290,000); AID 1706, 2009; Replicase polyprotein 1ab (Severe acute respiratory syndrome coronavirus), P0C6X7; recombinant SARS-CoV 3CLpro, quenched FRET peptide cleavage; in the data active = inhibition above about 12%
# CCHF vOTU inh-1: CCHFV vOTU protease inhibitors, primary screen, biochemical, Pep-AMC substrate, fluorescence. Crimean-Congo hemorrhagic fever virus L polyprotein viral ovarian tumor (vOTU) protease …. inhibition, % at 11.5 µM. actives 0.55% (n = 370,000); in the data active = inhibition above about 30%
# BoNT A protease: BoNT/A light chain protease inhibitors, primary screen, biochemical, flow cytometry, MLPCN library; inhibition, % at 10 µM; Botulinum neurotoxin type A light chain protease (Clostridium botulinum A str. ATCC 3502); multiplex microsphere protease substrate cleavage; actives 0.17% (n = 360,000)
# Anthrax LF prot: Bacillus anthracis LF protease inhibitors, primary screen, biochemical, multiplex microsphere, MLPCN library; multiplex microsphere protease cleavage assay; actives 0.12% (n = 360,000); Lethal factor (Bacillus anthracis), P15917; inhibition, % at 10 µM
# Target sequence (P15917 whole entry, looked up): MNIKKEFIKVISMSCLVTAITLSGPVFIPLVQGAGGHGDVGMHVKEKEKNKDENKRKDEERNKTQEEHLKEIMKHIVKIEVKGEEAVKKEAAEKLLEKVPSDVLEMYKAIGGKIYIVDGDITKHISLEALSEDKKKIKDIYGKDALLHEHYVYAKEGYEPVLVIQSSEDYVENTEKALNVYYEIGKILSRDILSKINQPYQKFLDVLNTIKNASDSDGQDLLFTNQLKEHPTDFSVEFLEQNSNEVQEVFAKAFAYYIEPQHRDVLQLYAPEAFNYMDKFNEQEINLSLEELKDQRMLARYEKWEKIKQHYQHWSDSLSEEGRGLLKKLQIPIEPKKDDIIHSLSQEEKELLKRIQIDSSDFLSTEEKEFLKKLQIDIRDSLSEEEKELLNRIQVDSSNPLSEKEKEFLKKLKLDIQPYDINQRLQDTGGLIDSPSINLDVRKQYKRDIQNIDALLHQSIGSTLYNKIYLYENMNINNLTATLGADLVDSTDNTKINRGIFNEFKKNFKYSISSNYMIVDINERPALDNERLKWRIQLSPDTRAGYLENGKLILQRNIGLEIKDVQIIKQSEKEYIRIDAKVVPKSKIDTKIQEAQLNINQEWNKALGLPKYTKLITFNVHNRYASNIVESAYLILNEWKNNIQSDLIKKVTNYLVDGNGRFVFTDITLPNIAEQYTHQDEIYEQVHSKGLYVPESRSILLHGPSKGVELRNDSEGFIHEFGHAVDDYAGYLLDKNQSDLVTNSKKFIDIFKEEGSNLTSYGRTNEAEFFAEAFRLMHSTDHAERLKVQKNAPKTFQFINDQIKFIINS
# CCHF vOTU inh-2: CCHFV vOTU protease inhibitors, confirmation, biochemical, Pep-AMC substrate, fluorescence | inhibition, % at 11.5 µM | AID 686976, 2013 | shares compounds with CCHF vOTU inh-1 | Recombinant CCHFV vOTU | actives 17% (n = 1,900); in the data active = inhibition above about 30%
# A number is an active result; – = inactive; ? = inconclusive; · = no result shown. Cut-off read from the data, not from the text of the source, unless noted: active = inhibition above about 30%; inconclusive = no clear call, values can overlap the other calls; inactive = below that.
SMILES,Bead autofluor,BoNT F protease,3CLpro inhibitor,CCHF vOTU inh-1,BoNT A protease,Anthrax LF prot,CCHF vOTU inh-2
COc1cccc(NP(=O)(Oc2ccccc2)Oc2ccccc2)c1,–,–,–,30,–,–,–
COc1ccc(OC)c(S(=O)(=O)N2CCC(C(=O)NCC3COCCO3)CC2)c1 (centres undefined),·,·,·,–,·,·,·
C=CCn1c(SCC(N)=O)nnc1-c1ccc(C)cc1,·,·,·,–,·,·,·
CC(=O)N1CCc2c(sc(NC(=O)C3CC3)c2-c2nc3ccccc3s2)C1,–,–,–,50,–,–,–
CCOC(=O)C1=CC(=O)CC(C)(C)O1,–,–,·,–,–,–,·
OC(c1ccc(Cl)c(Cl)c1)c1ncc(-c2ccccc2C(F)(F)F)[nH]1 (centres undefined),–,–,·,34,–,–,–
CC(=C\c1ccccc1)/C=C1/SC(=S)N(C(C(=O)O)C(C)C)C1=O (centres undefined),–,–,–,32,–,–,–
C=C1c2nc3ccccc3n2C=C(c2ccc(C)cc2)N1c1ccccc1,–,–,·,35,–,–,–
Cc1ccc(NC2=C/C(=N/S(=O)(=O)c3cccs3)c3ccccc3C2=O)cc1,–,–,–,98,–,–,99
COC(=O)[C@@]12C[C@@H](CC(=O)NCc3cccc(C(F)(F)F)c3)C(=O)N(Cc3cccc4ccccc34)C1=CCC(C)(C)C2,·,·,·,30.9,·,·,–
CCCCN(C(=O)CC1CCCCC1)c1c(N)n(CC(C)C)c(=O)[nH]c1=O,–,–,·,32,–,–,–
CCN(CC)Cc1c(C(=O)N/N=C/c2ccncc2)nnn1-c1nonc1N,–,–,–,–,–,–,·
O=C(O)CN1C(=O)/C(=C/C=C/c2ccccc2)SC1=S,–,–,–,–,–,–,·
CCc1ccc(S(=O)(=O)Nc2cc(SCC(=O)O)c(O)c3ccccc23)cc1,–,–,–,114,–,–,101
O=C(c1ccco1)[C@@H]1[C@@H]2C(=O)N(c3ccc(Br)cc3)C(=O)[C@@H]2C2c3ccccc3C=CN21 (some centres undefined),–,–,–,93,–,–,84
NC1=C(Cl)C(=O)c2ccccc2C1=O,–,–,·,81,–,–,81
COCc1cc(C)nc(N2CCN(Cc3ccccc3)CC2)c1C#N,–,–,–,–,–,–,·
CCOc1ccc(NC(=O)c2ccc3c(c2)OCCO3)cc1S(=O)(=O)N(CC)CC,–,–,·,32,–,–,–
Cn1c(=O)c2c(-c3ccccc3)n(-c3ccc(N)cc3)cc2n(C)c1=O,–,–,·,98,–,–,92
Cc1cccc(C)c1NC(=O)C(c1ccc(-c2ccccc2)cc1)n1c(=O)c(-c2ccco2)nc2ccccc21 (centres undefined),·,·,·,33,·,·,–
O=C(OC12CCCN(C1)/C(=C/c1ccncc1)C2)C1CCCCC1 (centres undefined),·,·,·,–,·,·,·
CCN(C(=O)CSc1nnc(-c2cccnc2)n1Cc1ccco1)c1ccccc1,·,·,·,–,·,·,·
COCCN1Cc2cc(C(=O)OC)c3c(c2C1=O)c1cc(OC)ccc1n3S(=O)(=O)c1ccc(C)cc1,·,·,·,–,·,·,·
O=C(CSc1nnc(-c2ccccn2)n1-c1ccccc1)Nc1ccc(OCc2ccccc2)cc1,·,·,·,–,·,·,·
Cc1ccccc1CN1CCCCC(NC(=O)c2ccccc2C(F)(F)F)C1=O (centres undefined),·,·,·,–,·,·,·
SMILES,Bead autofluor,BoNT F protease,3CLpro inhibitor,CCHF vOTU inh-1,BoNT A protease,Anthrax LF prot,CCHF vOTU inh-2
CC(=O)Nc1cccc(/C(C)=N/NC(=O)c2ccc3c(c2)OCO3)c1,–,–,–,–,–,–,·
COc1cccc(C(=O)N2CCC[C@@H]2C(=O)N2CCC[C@H]2C(=O)NCc2ccccc2)c1,·,·,·,–,·,·,·
COc1ccccc1-c1nc(C#N)c(N2CCc3ccccc3C2)o1,–,–,–,–,–,–,·
CCN(CC)CCNC(=O)c1ccc(NCN2C(=O)NC(c3ccccc3)(c3ccccc3)C2=O)cc1,·,·,·,–,·,·,·
CCOC(=O)C(/C=C(\C#N)C(=O)OCC)=C(/N)N1CCN(c2ccccc2)CC1,–,–,–,33,–,–,–
Cc1ccc(Cn2cc(CN3[C@H](Cc4ccccc4)COc4cc(Br)ccc4S3(=O)=O)nn2)cc1,·,·,·,–,·,·,·
CCOC(=O)c1sc(=S)n(-c2cc(OC)ccc2OC)c1N,–,–,–,–,–,–,·
NC(=O)C1CCN(C2=C(NS(=O)(=O)c3ccc(Br)cc3)C(=O)c3ccccc3C2=O)CC1,–,–,–,39,–,–,–
CC(C)NC(=O)C1(c2ccccc2)CCOCC1,–,–,–,–,–,–,·
COC(=O)[C@H]1C[C@@]2(n3ccc4ccccc43)c3ccccc3N(S(=O)(=O)c3ccccc3)[C@H]2N1C(=O)CNC1CCCCC1,·,·,·,–,·,·,·
COCCOC(=O)C1=C(C)NC(=O)NC1c1cn(-c2ccccc2)nc1-c1cccs1 (centres undefined),–,–,–,–,–,–,·
O=C(Cn1cc(COC(=O)c2c3ccccc3cc3ccccc23)nn1)c1ccc(O)cc1,·,·,·,34,·,·,–
Nc1ccc2ccc(N)cc2c1,·,·,·,34,·,·,–
CCCCCCCCN1C(=O)[C@@H](CC(=O)NCCC(C)C)C[C@@]2(C(=O)OC)C1=C[C@H](C(C)C)O[C@@H]2C1CC1,·,·,·,35,·,·,–
Cc1nc2ccc(S(=O)(=O)NCC(=O)N(C)Cc3ccccc3Cl)cc2s1,·,·,·,–,·,·,·
Cc1ccc(S(=O)(=O)Nc2ccc(Nc3nccn4c(-c5cccc(OC(F)(F)F)c5)cnc34)cc2)cc1,–,–,·,29.9,–,–,–
CCOC(=O)CCCCCC(=O)Nc1ccc2c(c1)C(=O)N([C@H](C)CO)C[C@H](C)[C@@H](CN(C)C(=O)Nc1ccccc1)OCCCC[C@@H](C)O2,–,–,·,38,–,–,–
COc1ccc(C(=O)CC(=O)c2ccc(OC)cc2)cc1,–,?,–,–,–,–,·
Cc1ccc(S(=O)(=O)/N=C2\C=C(Nc3cccc(C(=O)O)c3)C(=O)c3ccccc32)c(C)c1,–,–,–,114,–,–,112
CS(=O)(=O)NCCOc1ccc(S(=O)(=O)NCCOc2ccccc2)cc1,–,–,–,–,–,–,·
Cn1c2ccccc2c2cc(/C=C(\NC(=O)c3ccccc3)C(=O)O)ccc21,–,–,–,30,–,–,–
